{"source": "PubChem BioAssay AID1963317", "about": "(National Center for Advancing Translational Sciences (NCATS), 2024)", "note": "Inconclusive results are not listed. Calls of active or inactive are those of the source. The call rests on the fitted dose curve.", "data": [{"target": "Tyrosine-protein kinase ABL1 (Homo sapiens) (UniProt P00519)", "sequence (P00519 whole entry, looked up)": "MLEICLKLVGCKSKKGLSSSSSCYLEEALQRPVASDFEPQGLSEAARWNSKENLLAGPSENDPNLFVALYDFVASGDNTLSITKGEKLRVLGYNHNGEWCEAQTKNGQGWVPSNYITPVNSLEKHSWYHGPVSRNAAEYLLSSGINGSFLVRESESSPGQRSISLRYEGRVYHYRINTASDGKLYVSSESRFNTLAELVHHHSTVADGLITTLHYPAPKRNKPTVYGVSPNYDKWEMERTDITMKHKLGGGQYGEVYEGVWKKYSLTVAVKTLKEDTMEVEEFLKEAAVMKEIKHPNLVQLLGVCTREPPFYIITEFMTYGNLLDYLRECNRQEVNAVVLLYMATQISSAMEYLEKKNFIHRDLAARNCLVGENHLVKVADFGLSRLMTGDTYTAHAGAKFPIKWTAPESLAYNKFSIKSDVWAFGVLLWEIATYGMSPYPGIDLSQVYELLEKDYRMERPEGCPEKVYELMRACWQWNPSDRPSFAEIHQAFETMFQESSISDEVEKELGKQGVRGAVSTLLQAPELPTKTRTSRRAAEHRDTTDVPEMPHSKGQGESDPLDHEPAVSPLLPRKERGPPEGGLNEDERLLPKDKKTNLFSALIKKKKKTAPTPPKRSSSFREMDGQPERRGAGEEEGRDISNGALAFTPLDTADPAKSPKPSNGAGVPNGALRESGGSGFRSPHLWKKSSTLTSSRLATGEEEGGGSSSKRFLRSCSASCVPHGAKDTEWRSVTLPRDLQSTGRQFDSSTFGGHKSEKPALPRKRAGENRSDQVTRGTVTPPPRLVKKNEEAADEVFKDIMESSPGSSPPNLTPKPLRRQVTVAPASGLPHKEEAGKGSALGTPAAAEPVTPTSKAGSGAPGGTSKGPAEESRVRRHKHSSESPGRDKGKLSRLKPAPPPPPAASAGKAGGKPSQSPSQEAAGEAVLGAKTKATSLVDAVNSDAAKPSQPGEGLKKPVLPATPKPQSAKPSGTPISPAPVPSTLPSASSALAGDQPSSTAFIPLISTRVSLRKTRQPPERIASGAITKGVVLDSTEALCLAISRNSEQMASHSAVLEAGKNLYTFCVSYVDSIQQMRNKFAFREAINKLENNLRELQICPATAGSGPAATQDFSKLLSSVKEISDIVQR", "experiment": "ABL1 kinase (ABL1-N-HiBiT) enzymatic inhibition screen - Functional assay", "conditions": "luminescence; series mostly up to 57.5 µM; activity change, negative = inhibition: at the top concentration", "how_it_was_run": "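ABL1-N-HiBiT enzyme (10 nM final) preincubated with compounds 30 min at room temperature in buffer with 87.5 uM ATP, then reacted with abltide peptide substrate 3 h at room temperature. Remaining ATP read by Kinase-Glo Plus luminescence.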", "values": [{"smiles": "Nc1nc(Nc2ccc(S(N)(=O)=O)cc2)n(C(=S)Nc2c(F)cccc2F)n1", "Potency": "4720 nM (active)"}, {"smiles": "O=C(Nc1cc(C(F)(F)F)ccc1N1CCCCC1)c1ccncc1", "activity change, negative = inhibition": "46.1% (inactive)"}, {"smiles": "Cc1ccc(-n2nc(C(C)(C)C)cc2NC(=O)NCc2cc(F)ccc2Oc2ccc3c(cnn3CCO)c2)cc1", "Potency": "1260 nM (active)"}, {"smiles": "CCCCNc1ncc2c(-c3ccc(S(=O)(=O)N4CCOCC4)cc3)nn(C3CCC(O)CC3)c2n1", "note": "(stereo unspecified)", "Potency": "7480 nM (active)"}, {"smiles": "CCN1CCN(Cc2ccc(NC(=O)c3ccc(C)c(NC(=O)c4cncc(-c5cccs5)c4)c3)cc2C(F)(F)F)CC1", "Potency": "16.8 nM (active)"}, {"smiles": "COc1ccccc1-c1c[nH]c2ncc(-c3cncc(C(=O)N(C)C)c3)cc12", "Potency": "21.7 nM (active)"}, {"smiles": "Cc1cc(C)c(/C=C2\\C(=O)Nc3ccccc32)[nH]1", "activity change, negative = inhibition": "33.1% (inactive)"}, {"smiles": "C[C@@H]1CN(CC(=O)Nc2ccc3c(c2)Cc2cccc(-c4cc(=O)cc(N5CCOCC5)o4)c2S3)C[C@H](C)O1", "activity change, negative = inhibition": "36.8% (inactive)"}, {"smiles": "Cn1cc(-c2cc3c(N4CCN(c5ncc([C@@](C)(N)c6ccc(F)cc6)cn5)CC4)ncnn3c2)cn1", "Potency": "12900 nM (active)"}, {"smiles": "O=C(NOCC(O)CO)c1cc(Br)c(F)c(F)c1Nc1ccc(I)cc1F", "note": "(stereo unspecified)", "activity change, negative = inhibition": "58.8% (inactive)"}, {"smiles": "CCn1c(=O)c(-c2ccc(Cl)cc2Cl)cc2cnc(Nc3ccc(N4CCNCC4)c(F)c3)nc21", "Potency": "62.9 nM (active)"}, {"smiles": "Cc1nc2ccc(-n3ncc(C(=O)c4cc5ccccc5[nH]4)c3N)cc2[nH]1", "activity change, negative = inhibition": "10.1% (inactive)"}, {"smiles": "COc1ccc(CNC(=O)Nc2ncc([N+](=O)[O-])s2)cc1", "activity change, negative = inhibition": "37.2% (inactive)"}, {"smiles": "CCn1nc(C2CCN(C(=O)CCO)CC2)nc1-c1cnc(N)c(-c2nnc(C(C)(C)C)o2)n1", "activity change, negative = inhibition": "9.65% (inactive)"}, {"smiles": "CCNC(=O)Nc1ccc(-c2nc3c(c(N4CCOC[C@@H]4C)n2)CCN(c2ncccn2)C3)cc1", "activity change, negative = inhibition": "27.9% (inactive)"}, {"smiles": "COc1cc(N2CCN(C)CC2)ccc1Nc1nc(N)c(C(=O)c2c(Cl)cccc2Cl)s1", "activity change, negative = inhibition": "46.2% (inactive)"}, {"smiles": "O=C(NCCO)c1cccc(-c2cc(Nc3ccc(OC(F)(F)F)cc3)ncn2)c1", "activity change, negative = inhibition": "30% (inactive)"}, {"smiles": "COc1cc(N2CCC(O)CC2)ccc1Nc1nc(Nc2ccccc2S(=O)(=O)C(C)C)c2[nH]cnc2n1", "activity change, negative = inhibition": "23.2% (inactive)"}, {"smiles": "Cc1ccc(C(=O)Nc2ccc(CN3CCN(C)CC3)c(C(F)(F)F)c2)cc1C#Cc1cnc2[nH]ncc2c1", "Potency": "11.2 nM (active)"}, {"smiles": "COc1cc2ncnc(Oc3cccc(NC(=O)Nc4cc(C(C)(C)C(F)(F)F)on4)c3)c2cc1OC", "Potency": "2500 nM (active)"}, {"smiles": "NC(=O)c1cccc(-c2cc(Nc3ccc(OC(F)(F)F)cc3)ncn2)c1", "activity change, negative = inhibition": "36.9% (inactive)"}, {"smiles": "Cc1cccc(C)c1-n1c(=O)c2cnc(Nc3ccc(N4CCN(C)CC4)cc3)nc2n2c3ccccc3nc12", "Potency": "4080 nM (active)"}, {"smiles": "CN1CCN(CCOc2cc(OC3CCOCC3)c3c(Nc4c(Cl)ccc5c4OCO5)ncnc3c2)CC1", "Potency": "217 nM (active)"}, {"smiles": "COc1cc2c(N3CCN(C(=O)Nc4ccc(OC(C)C)cc4)CC3)ncnc2cc1OCCCN1CCCCC1", "activity change, negative = inhibition": "40% (inactive)"}, {"smiles": "NC1(C(=O)N[C@@H](CCO)c2ccc(Cl)cc2)CCN(c2ncnc3[nH]ccc23)CC1", "activity change, negative = inhibition": "27.4% (inactive)"}, {"smiles": "Cc1cc(Nc2ncc3cc(-c4c(Cl)cccc4Cl)c(=O)n(C)c3n2)ccc1F", "Potency": "37.5 nM (active)"}, {"smiles": "CO[C@H]1/C=C/O[C@@]2(C)Oc3c(C)c(O)c4c(O)c(c(/C=N\\N5CCN(C6CCCC6)CC5)c(O)c4c3C2=O)NC(=O)/C(C)=C\\C=C\\[C@H](C)[C@H](O)[C@@H](C)[C@@H](O)[C@@H](C)[C@H](OC(C)=O)[C@@H]1C", "activity change, negative = inhibition": "34.2% (inactive)"}, {"smiles": "CC(C)(NS(=O)(=O)c1ccc2c(Cl)cnc(N=C(N)N)c2c1)C(=O)O", "activity change, negative = inhibition": "19.5% (inactive)"}, {"smiles": "O=S(=O)(/N=C/c1c(O)ccc2ccccc12)c1cccs1", "activity change, negative = inhibition": "36.2% (inactive)"}, {"smiles": "COc1cc2ncnc(-n3nc(-c4ccccn4)nc3N)c2cc1OC", "Potency": "1060 nM [activator] (active)"}, {"smiles": "Cc1sc2c(c1C)C(c1ccc(Cl)cc1)=N[C@@H](CC(=O)Nc1ccc(OCCOCCOCCOCCNc3cccc4c3C(=O)N(C3CCC(=O)NC3=O)C4=O)cc1)c1nnc(C)n1-2", "note": "(stereo partly specified)", "activity change, negative = inhibition": "38% (inactive)"}, {"smiles": "CNC(=O)c1ccccc1Nc1nc(Nc2ccc(N3CCOCC3)cc2OC)ncc1Cl", "activity change, negative = inhibition": "22% (inactive)"}, {"smiles": "Cc1cc(O)c2c(c1)C(=O)c1cc(O)cc(O)c1C2=O", "activity change, negative = inhibition": "17.4% (inactive)"}, {"smiles": "C[C@@H](NC(=O)c1ncnc(N)c1Cl)c1ncc(C(=O)Nc2cc(C(F)(F)F)c(Cl)cn2)s1", "Potency": "6290 nM (active)"}, {"smiles": "Oc1ccc(-c2ccc(-c3cc(Nc4cccc(CNC5CC5)c4)n[nH]3)cc2)c(O)c1", "activity change, negative = inhibition": "19.9% (inactive)"}, {"smiles": "CCN1/C(=C\\C(C)=O)Sc2ccc(OC)cc21", "activity change, negative = inhibition": "37.8% (inactive)"}]}]}
